A selection: hits, their analogues and other compounds. The true share with any hit is near 2.4%.
ANO1 block = mouse TMEM16A channel inhibition, primary screen | HEK293 TMEM16A/YFP iodide influx fluorescence, ionomycin | normalized B-score (activity score, 25-100; higher = stronger inhibition) at 10 µM | 1.2% of 310,000 active | AID 588511;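 active = ratio plate-corrected score three or more library SD toward inhibition, starting fluorescence score within five deviations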;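 note: score derived from kinetic fluorescence span divided by baseline fluorescence per well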
NOD2-RIPK2 inh = blocks binding of human NOD2 to RIPK2. inhibition, % at 4.98 µM. 0.38% of 360,000 active. CHO BLA complementation NOD2-RIPK2, CCF4 ratio. O43353. AID 624267; in the data active = inhibition above about 21%
m5-HT2A agonist = activates the mouse 5-HT2A serotonin receptor; CHO-K1 mHTR2A beta-arrestin complementation, luminescence; percent of 30 µM serotonin response; activation, % at 7.6 µM; 0.66% of 360,000 active; AID 624169;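 active = activation above a run cutoff, the mean activation of all tested compounds plus 3 SD, cut at about 14% in these data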
TLR4 MyD88 comp = inhibitors of human TLR4-MyD88 binding; O00206+Q99836; HeLa CL3-4 TLR4/MyD88 BLA complementation, FRET ratio; inhibition, % at 8.4 µM; 0.18% of 200,000 active; AID 861; in the data active = inhibition above about 25%
Target sequence (O00206 whole entry, looked up): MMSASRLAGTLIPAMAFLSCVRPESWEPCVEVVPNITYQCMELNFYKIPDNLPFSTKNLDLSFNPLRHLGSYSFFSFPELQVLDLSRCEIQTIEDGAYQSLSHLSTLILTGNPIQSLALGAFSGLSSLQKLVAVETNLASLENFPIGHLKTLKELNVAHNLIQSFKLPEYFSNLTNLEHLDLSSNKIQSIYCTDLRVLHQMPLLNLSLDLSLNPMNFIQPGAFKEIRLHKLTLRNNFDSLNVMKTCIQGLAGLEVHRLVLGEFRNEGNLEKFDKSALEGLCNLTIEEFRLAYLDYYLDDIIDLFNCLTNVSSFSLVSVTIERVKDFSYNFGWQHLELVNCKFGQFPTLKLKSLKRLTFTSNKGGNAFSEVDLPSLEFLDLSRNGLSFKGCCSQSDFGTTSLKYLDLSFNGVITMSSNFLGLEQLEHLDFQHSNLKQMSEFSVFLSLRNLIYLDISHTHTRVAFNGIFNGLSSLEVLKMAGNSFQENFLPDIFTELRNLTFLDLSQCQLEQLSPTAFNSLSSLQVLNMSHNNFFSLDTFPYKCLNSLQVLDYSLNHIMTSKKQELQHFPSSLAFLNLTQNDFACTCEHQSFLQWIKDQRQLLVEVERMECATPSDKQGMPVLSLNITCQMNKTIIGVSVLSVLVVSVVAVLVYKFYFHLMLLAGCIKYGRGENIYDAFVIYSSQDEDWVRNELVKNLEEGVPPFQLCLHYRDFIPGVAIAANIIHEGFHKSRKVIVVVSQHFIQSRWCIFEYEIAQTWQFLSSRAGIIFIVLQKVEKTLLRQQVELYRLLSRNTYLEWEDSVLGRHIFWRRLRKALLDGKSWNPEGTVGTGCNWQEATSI
Target sequence (Q99836 whole entry, looked up): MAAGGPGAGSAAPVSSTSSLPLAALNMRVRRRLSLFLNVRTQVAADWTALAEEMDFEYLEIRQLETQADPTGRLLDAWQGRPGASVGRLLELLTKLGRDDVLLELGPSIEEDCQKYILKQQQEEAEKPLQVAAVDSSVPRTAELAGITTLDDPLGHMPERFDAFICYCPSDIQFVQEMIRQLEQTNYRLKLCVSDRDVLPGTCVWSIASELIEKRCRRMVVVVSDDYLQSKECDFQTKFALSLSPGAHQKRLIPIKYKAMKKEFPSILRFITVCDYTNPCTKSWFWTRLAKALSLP
TMEM16A act = activators or potentiators of mouse TMEM16A chloride channel | Q8BHY3 | HEK293 TMEM16A/YFP-H148Q/I152L, iodide quench fluorescence; active compounds read low | B-score at 10 µM | 0.3% of 340,000 active | AID 623877;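 active = fluorescence-ratio B-score plate-corrected deviation score at least 3 library SD below zero, with starting fluorescence score within 5 deviations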;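 note: channel opened by trigger with iodide after compound preincubation; score built on the fluorescence ratio of max minus min over baseline; more negative score means more quench and so TMEM16A activation or potentiation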
TLR9-MyD88 block = TLR9-MyD88 interaction inhibition; CHO BLA complementation TLR9-MyD88, CCF4 FRET ratio; 0.21% of 340,000 active; Q9NR96+Q99836; inhibition, % at 4.98 µM;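 active = inhibition above the mean over all tested compounds plus 3 SD, cut at about 21% in these data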
A number is an active result; – = inactive; · = no result given.

SMILES	ANO1 block	NOD2-RIPK2 inh	m5-HT2A agonist	TLR4 MyD88 comp	TMEM16A act	TLR9-MyD88 block
CCOC(=O)c1[nH]c2ccc(OC)cc2c1N=CN(C)C	–	–	–	–	–	–
O=C(Nc1ccc(NC(=O)c2ccco2)c(Cl)c1)c1ccc2c(c1)OCCO2	–	–	–	·	–	–
CC(C)(C)Cc1nc2ccccc2n1CCc1ccccc1	–	–	–	–	–	–
Cc1sc2ncnc(N3CCC(C(=O)NNC(=O)COc4cccc(C(F)(F)F)c4)CC3)c2c1C	100	–	–	·	–	–
COc1ccc(C2CC(c3ccccc3)=NN2C(=O)COC(=O)c2cc(S(=O)(=O)N3CCOCC3)ccc2Cl)cc1 (configuration not stated)	–	–	–	–	–	–
COc1ccc(CCC(=O)Nc2c(-c3ccc(N(C)C)cc3)[nH][nH]c2=O)cc1	·	–	16	·	·	·
S=C1NC2(CCCCC2)NN1c1ccccc1	–	–	–	–	-5.02	–
COc1ccc(C(=O)Nc2ccccc2C(=O)NCc2cccnc2)cc1	–	–	–	·	–	–
Cc1cc(/C=N/n2cnnc2)c(C)n1-c1ccc(OCc2ccc(Cl)cc2Cl)cc1	100	–	–	–	–	–
COc1cc(C(=O)NCC(=O)NNC(=O)CN(C)S(=O)(=O)c2ccc(Cl)cc2)cc(OC)c1OC	·	–	–	·	–	–
Cc1ccc(-c2nn(CC(=O)NCc3cc(-c4nn(C)c(=O)c5ccccc45)ccc3C)c(=O)c3ccccc23)cc1	–	–	–	–	-7.8	–
O=C(c1ccc2ccccc2c1)N1CCOCC1	–	–	–	·	–	–
O=C(C[C@H]1CC[C@H]2[C@@H](COC[C@H](O)CN2Cc2ccccc2)O1)NCCCN1CCOCC1	·	–	–	·	·	·
Nc1c2c(nc3sc4c(c13)CCCCC4)CCCCC2	25	–	–	–	–	–
COCCCNC(=S)N(Cc1ccccc1)Cc1nc2ccccc2c(=O)[nH]1	25	–	–	–	–	–
O=C(OCCCCN1C(=O)c2ccccc2C1=O)c1ccc(S(=O)(=O)N2CCCC2)cc1	25	–	–	–	–	–
O=C(Nc1nc(-c2ccccc2)ns1)c1cccs1	–	–	–	–	–	–
CC(C)C[C@H](NC(=O)c1nc[nH]c1C(=O)NCC(=O)OCc1ccccc1)C(=O)OC(C)(C)C	–	–	–	·	-15	–
O=C(NCCCN1CCN(c2ccccc2F)CC1)C1CCN(S(=O)(=O)c2cccs2)CC1	–	–	15	–	–	–
COc1ccc(C(C#N)=C2C=CC(=NO)C=C2)cc1	–	–	–	·	–	–
CSc1ccc2c(c1)N(CCC1CCCCN1C)c1ccccc1S2 (configuration not stated)	25	–	–	–	–	–
Cc1ccc(C)c(N(C)S(=O)(=O)c2ccc3c(c2)oc(=O)n3C)c1	–	–	–	·	–	–
CC(C)c1c(O)ccc2c1CC[C@H]1C(C)(C)CCC[C@]21C	·	–	45	·	–	–
COc1ccc2cc3cc(C(=O)N4CCCCC4C)oc3nc2c1 (configuration not stated)	–	–	–	·	–	–
COc1ccc(CCNC(=O)Cn2nc(C)c3c(C)n(-c4ccccc4)nc3c2=O)c(OC)c1	–	–	–	·	-7.9	–
SMILES	ANO1 block	NOD2-RIPK2 inh	m5-HT2A agonist	TLR4 MyD88 comp	TMEM16A act	TLR9-MyD88 block
COc1cc(C(C)=O)ccc1OCC(O)CN1CCN(c2ccccc2)CC1 (configuration not stated)	–	–	–	·	–	–
NS(=O)(=O)c1ccc(CCNC(=O)CCCOc2ccccc2)cc1	–	–	–	–	-4.6	–
CC(C)C(=O)N1CCN(c2ccc(NC(=O)c3ccc4c(c3)OCCO4)cc2Cl)CC1	100	–	–	–	–	–
CC(Oc1ccc(F)cc1)C(=O)Nc1ccccc1N1CCCCC1 (configuration not stated)	–	–	–	·	-21	–
CCOC(=O)Cn1nnnc1CN(Cc1ccccc1)Cc1cc2cc(CC)ccc2[nH]c1=O	25	–	–	–	–	–
O=c1c2c(-c3ccccc3)csc2ncn1/N=C/c1cccc([N+](=O)[O-])c1O	25	–	–	–	–	–
CCCCNC(=S)NNC(=O)c1csc2c1CCC(C)C2 (configuration not stated)	–	–	–	–	–	–
